# Source: PubChem BioAssay (Tox21)
# Records with an inconclusive call do not appear. A call without a number means that no potency is given here. Active and inactive are the calls of the source. Calls come from the whole dose curve; as a rule, active = well fitted inhibition curve with a large enough effect in the signal ratio in the repeat runs (not every such curve was filed as active); inconclusive = weak or mixed curves, or effect the other way; inactive = flat fitted curve, though single readings scatter; the % refers to the signal ratio.
# Assay: cAMP Responsive Elements (CRE) small molecule antagonists, cell-based qHTS assay (AID 1963591)
# Settings: CRE-bla HEK293T, beta-lactamase FRET ratio; series mostly up to 92.4 µM
# Excerpt: U.S. Tox21 Program National Center for Advancing Translational Sciences [NCATS] Division of Preclinical Innovation [DPI] U.S. Environmental Protection Agency [EPA] National Institutes of Environmental Health Sciences [NIEHS] National Toxicology Program [NTP] U.S. Food and Drug Administration [FDA] Tox21 Assay Overview: CREB (cyclic-AMP Responsive Element Binding Protein) is a cellular transcription factor. It binds to certain DNA sequences called cAMP Responsive Elements (CRE) and regulates the transcription of the genes. […] This cell line can be used to find agonists/antagonists of the cyclic AMP signaling pathway. The activation of the report gene under culture conditions can be detected by fluorescence intensity. This cell line has been used to screen the Tox21 10K compound library to […].
# Tox21 Assay Protocol Summary: CRE-bla Hek 293T cells were suspended in assay medium (DMEM containing 10% dialyzed FBS, 0.1 mM NEAA, 1 mM sodium pyruvate and 25 mM HEPES) and dispensed at 2,000 cells/4 uL /well into 1536-well black wall/clear bottom plates using a Multidrop Combi (ThermoFisher Scientific, Waltham, MA) dispenser. After the assay plates were incubated at 37 C/5% CO2 for 18 hrs, 23 nL of compounds dissolved in DMSO, positive controls or DMSO only was transferred to the assay plate by a pintool workstation (Kalypsys, San Diego, CA), followed by addition of 1 […] uL of 1.25uM NKH477 (0.25 uM as final concentration) in assay medium using a Flying Reagent Dispenser (Aurora Discovery, San Diego, CA). The plates were incubated at 37 C and 5% CO2 for 3 hrs. Then 1 uL of LiveBLAzer B/G FRET substrate (Invitrogen, Carlsbad, CA) was added to each well using Bioraptr Flying Reagent Dispenser (FRD, Aurora Discovery, San Diego, CA). The plates were incubated at room temperature for 2 h.
row,SMILES,Potency
1,OCc1ccc(Cl)cc1Cl,inactive
2,CNNCc1ccc(C(=O)NC(C)C)cc1,inactive
3,CCC(O)OCCCOC (stereo not given),inactive
4,CS(=O)(=O)OCCCCOS(C)(=O)=O,inactive
5,CC(=O)OCC(=O)[C@@]12N=C(C)O[C@@H]1C[C@H]1[C@@H]3CCC4=CC(=O)C=C[C@]4(C)[C@H]3[C@@H](O)C[C@@]12C,inactive
6,C=C(C)CC(C)(C)C,inactive
7,NS(=O)(=O)O,inactive
8,CCOC(=O)C(C)(C)Oc1ccc(Cl)cc1,inactive
9,CCOC(=O)c1ccc(O)cc1,inactive
10,CC1(C)S[C@@H]2[C@H](NC(=O)COc3ccccc3)C(=O)N2[C@H]1C(=O)O,inactive
11,NC(CO)(CO)CO,inactive
12,CN(C)Cc1cc(CN(C)C)c(O)c(CN(C)C)c1,inactive
13,CC(C)OB(OC(C)C)OC(C)C,inactive
14,C/C=C/c1ccc(O)c(OC)c1,inactive
15,CC(C)c1ccc(C(C)C)cc1,inactive
16,COc1ccc(Nc2ccccc2)c(C)c1,inactive
17,C=C(C)C(=O)OCCCCCC,inactive
18,NC(=NCCCCCCN=C(N)/N=C(\N)Nc1ccc(Cl)cc1)/N=C(\N)Nc1ccc(Cl)cc1,inactive
19,O=C(c1ccccc1)c1ccc(O)c(O)c1O,inactive
20,CCCCCCCCCCCCCCCCCC(=O)OCC(O)CO (stereo not given),inactive

row,SMILES,Potency
1,CCCCCCCCC/C=C/CC1CC(=O)OC1=O (stereo not given),inactive
2,c1ccc2c(c1)ccc1ccccc12,inactive
3,OB(O)O,inactive
4,Nc1ccc(O)c(C(=O)O)c1,inactive
5,C[C@]12C=CC(=O)C=C1CC[C@@H]1[C@@H]2[C@@H](O)C[C@@]2(C)[C@H]1CC[C@]2(O)C(=O)CO,inactive
6,Cc1c(N(C)C)c(=O)n(-c2ccccc2)n1C,inactive
7,CCCc1cc(=O)[nH]c(=S)[nH]1,inactive
8,O=C=NCCCCCCN=C=O,inactive
9,N[C@@H](Cc1cc(I)c(Oc2ccc(O)c(I)c2)c(I)c1)C(=O)O,inactive
10,CC(=O)[C@H]1CC[C@H]2[C@@H]3CC=C4C[C@@H](O)CC[C@]4(C)[C@H]3CC[C@]12C,inactive
11,Nc1nc(=S)c2[nH]cnc2[nH]1,inactive
12,CNC[C@H](O)[C@@H](O)[C@H](O)[C@H](O)CO,inactive
13,CC(O)(P(=O)(O)O)P(=O)(O)O,inactive
14,Cc1ccc(S(=O)(=O)Oc2ccc(N=Nc3ccc(-c4ccc(N=Nc5c(O)ccc6cc(S(=O)(=O)O)cc(S(=O)(=O)O)c56)c(C)c4)cc3C)cc2)cc1,inactive
15,C[Si](O[Si](C)(C)C)O[Si](C)(C)C,inactive
16,Cc1ccnc2c1NC(=O)c1cccnc1N2C1CC1,inactive
17,O=C(O)c1ccccc1,inactive
18,CNC[C@H](O)c1ccc(O)c(O)c1,inactive
19,O=C(O)c1cccc(C(=O)O)c1,inactive
20,CCCCCCCCCCCCCCCO,inactive
